# Laboratory results as given in ChEMBL document CHEMBL4513143, “CO-ADD screening of University of Natural Resources and Life (Austria) compounds”.
# Measured potencies and affinities stand elsewhere.
# System: Candida albicans
# Conditions: 32 ug/mL
row,Compound,Inhibition [%]
1,OC[C@@H](O)[C@H]1OC(O)C[C@@H](O)[C@@H]1O (stereo not given in full),4.53
2,CCN(CC)CC.C[C@H](CC1O[C@H]([C@@H](O)CO)[C@@H](O)[C@H](O)[C@@H]1O)OP(=O)(O)OC[C@H]1O[C@@H](n2cnc3c(N)ncnc32)[C@H](O)[C@@H]1O (stereo not given in full),-0.71
3,N.O=C(O)C1(O)C[C@@H](O)[C@H](O)[C@@H]([C@@H](O)CO)O1 (stereo not given in full),3.34
4,CCN(CC)CC.C[C@H](CC1O[C@H]([C@@H](O)CO)[C@@H](O)[C@H](O)[C@@H]1O)OP(=O)(O)O (stereo not given in full),1.33
5,CCN(CC)CC.C[C@@H](CC1O[C@H]([C@H](O)CO)[C@@H](O)[C@H](O)[C@@H]1O)OP(=O)(O)OC[C@H]1O[C@@H](n2cnc3c(N)ncnc32)[C@H](O)[C@@H]1O (stereo not given in full),-0.9
6,CCN(CC)CC.C[C@H](CC1O[C@H]([C@H](O)CO)[C@@H](O)[C@H](O)[C@@H]1O)OP(=O)(O)OC[C@H]1O[C@@H](n2cnc3c(N)ncnc32)[C@H](O)[C@@H]1O (stereo not given in full),2.8
7,CCN(CC)CC.C[C@@H](CC1O[C@H]([C@@H](O)CO)[C@@H](O)[C@H](O)[C@@H]1O)OP(=O)(O)OC[C@H]1O[C@@H](n2cnc3c(N)ncnc32)[C@H](O)[C@@H]1O (stereo not given in full),0.32
8,CC(=O)CC1O[C@H]([C@@H](O)CO)[C@@H](O)[C@H](O)[C@@H]1O (stereo not given in full),-0.45
9,CCN(CC)CC.C[C@@H](CC1O[C@H]([C@@H](O)CO)[C@@H](O)[C@H](O)[C@@H]1O)OP(=O)(O)O (stereo not given in full),0.34
10,CCN(CC)CC.O=P(O)(O)OC1C[C@@H](O)[C@H](O)[C@@H]([C@H](O)CO)O1 (stereo not given in full),2.93

# System: Cryptococcus neoformans
# Conditions: Concentration 32 ug.mL-1; ASSAY_TEST Inhibition of Fungal Growth; detection method Resazurin; Absorption (OD600-OD570); plate type 384well; NBS; CORNING #3640
row,Compound,Inhibition [%]
1,OC[C@@H](O)[C@H]1OC(O)C[C@@H](O)[C@@H]1O (stereo not given in full),-12.95
2,CCN(CC)CC.C[C@H](CC1O[C@H]([C@@H](O)CO)[C@@H](O)[C@H](O)[C@@H]1O)OP(=O)(O)OC[C@H]1O[C@@H](n2cnc3c(N)ncnc32)[C@H](O)[C@@H]1O (stereo not given in full),-12.97
3,N.O=C(O)C1(O)C[C@@H](O)[C@H](O)[C@@H]([C@@H](O)CO)O1 (stereo not given in full),-12.91
4,CCN(CC)CC.C[C@H](CC1O[C@H]([C@@H](O)CO)[C@@H](O)[C@H](O)[C@@H]1O)OP(=O)(O)O (stereo not given in full),-5.02
5,CCN(CC)CC.C[C@@H](CC1O[C@H]([C@H](O)CO)[C@@H](O)[C@H](O)[C@@H]1O)OP(=O)(O)OC[C@H]1O[C@@H](n2cnc3c(N)ncnc32)[C@H](O)[C@@H]1O (stereo not given in full),-12.32
6,CCN(CC)CC.C[C@H](CC1O[C@H]([C@H](O)CO)[C@@H](O)[C@H](O)[C@@H]1O)OP(=O)(O)OC[C@H]1O[C@@H](n2cnc3c(N)ncnc32)[C@H](O)[C@@H]1O (stereo not given in full),-3.79
7,CCN(CC)CC.C[C@@H](CC1O[C@H]([C@@H](O)CO)[C@@H](O)[C@H](O)[C@@H]1O)OP(=O)(O)OC[C@H]1O[C@@H](n2cnc3c(N)ncnc32)[C@H](O)[C@@H]1O (stereo not given in full),-9
8,CC(=O)CC1O[C@H]([C@@H](O)CO)[C@@H](O)[C@H](O)[C@@H]1O (stereo not given in full),-7.35
9,CCN(CC)CC.C[C@@H](CC1O[C@H]([C@@H](O)CO)[C@@H](O)[C@H](O)[C@@H]1O)OP(=O)(O)O (stereo not given in full),-7.83
10,CCN(CC)CC.O=P(O)(O)OC1C[C@@H](O)[C@H](O)[C@@H]([C@H](O)CO)O1 (stereo not given in full),-6.2
